Autofluor 339 = intrinsic fluorescence of library compounds, ex339/em460 – biochemical, MLSMR library, data from DPM-DC assay, artefact control, profiling panel | compound autofluorescence, ex339/em460 nm, NADH buffer; stronger effect = higher value; 1 = no-compound wells, NADH background | fluorescence fold increase at 10 µM | hit rate 5.5% among 65,000 | AID 709, 2007;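 active means at 10 µM, mean starting fluorescence two-fold or more over control wells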;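 further: signal is the first read of a kinetic run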
Abs 340nm = compound light absorbance at 340 nm, profiling panel, artefact control, biochemical, MLSMR library, data from PS, PMK, MK assays | compound absorbance at 340 nm, fold over control | fold change at 10 µM | 65,000 tested, under 10 active | AID 708, 2007;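 active means at 10 µM dose, initial 340 nm absorbance at least 2 fold that of control wells; inactive means change under 2 fold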;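 further: initial absorbance extrapolated from kinetic A340 decline of NADH oxidation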
M1 antag = antagonists of rat M1 muscarinic receptor. Muscarinic acetylcholine receptor M1 (Rattus norvegicus), P08482. B-score at 10 µM. AID 628, 2007. hit rate 3.4% among 64,000. CHO-M1 cells, Fluo-4 calcium, ACh EC80 antagonist mode; stronger effect = lower value;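 active means calcium fluorescence response, raw or row-and-column corrected B-score, differing from the plate sample mean either way at a set confidence level, mostly lower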
Target sequence (P08482 whole entry, looked up): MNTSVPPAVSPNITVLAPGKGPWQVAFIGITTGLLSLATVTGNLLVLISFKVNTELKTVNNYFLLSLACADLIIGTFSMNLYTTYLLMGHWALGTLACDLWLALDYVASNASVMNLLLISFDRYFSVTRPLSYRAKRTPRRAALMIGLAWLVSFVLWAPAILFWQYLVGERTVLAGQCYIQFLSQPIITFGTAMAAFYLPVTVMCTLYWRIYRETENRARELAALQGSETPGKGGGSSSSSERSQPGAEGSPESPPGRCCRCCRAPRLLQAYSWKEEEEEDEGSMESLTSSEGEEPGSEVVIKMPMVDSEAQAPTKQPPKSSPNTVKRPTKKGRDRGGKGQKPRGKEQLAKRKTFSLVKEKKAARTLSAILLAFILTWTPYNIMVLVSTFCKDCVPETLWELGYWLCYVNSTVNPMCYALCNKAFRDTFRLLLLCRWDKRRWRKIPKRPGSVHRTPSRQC
BAP1 inh = inhibitors of BAP1 deubiquitinase, primary screen, biochemical, Ub-AMC fluorescence, kinetic; calls only at 20 µM; AID 436, 2006; hit rate 0.48% among 72,000; recombinant BAP1, Ub-AMC hydrolysis fluorescence kinetic; stronger effect = lower value; Ubiquitin carboxyl-terminal hydrolase BAP1 (Homo sapiens), Q92560;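 active means activity remaining at or below 50% of control, provided the compound also passes the data quality filters; inactive means the rest, including low values that fail the filters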;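 further: 100% = DMSO wells rate and 0% = substrate alone blank rate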
M1 agonist = M1 muscarinic receptor agonists, primary screen, CHO-M1 cells, Fluo-4 calcium, agonist mode | Muscarinic acetylcholine receptor M1 | Fluo-4 calcium fluorescence; stronger effect = higher value | B-score at 10 µM | hit rate 3% among 64,000;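 active means fluorescence rise, raw or as B-score row- and column-corrected plate score, outside the 99.7% band of its plate's samples, either direction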
WNV protease inh = inhibitors of WNV NS2B-NS3 protease, primary screen, biochemical, fluorogenic substrate; Genome polyprotein (West Nile virus), P06935; fluorogenic substrate Ex360/Em465; stronger effect = lower value; z-score (concentration not given with the values); hit rate 0.18% among 65,000; AID 577, 2007; in the data active means z-score below about -3
* hit, by the source's call; i = inactive; . = no result shown. An excerpt weighted towards active compounds, which were near 9.7% of everything screened.

SMILES	Autofluor 339	Abs 340nm	M1 antag	BAP1 inh	M1 agonist	WNV protease inh
COc1ccc(-c2cc(C(F)(F)F)nc(SCC(N)=O)n2)cc1	3.69*	1.08	-0.338	.	0.0254	-0.33
COc1ccccc1C(=O)Nc1ccc2oc(-c3ccc(F)cc3)nc2c1	2.21*	1.17	-0.57	i	-0.966	1.39
CSc1ccc(C2Nc3ccccc3-c3cc(C)nn32)cc1 (stereo not given)	2.01*	0.98	-0.00409	i	0.0114	-0.28
c1ccc2nc3c(nc2c1)c1ccccc1n3CCN1CCOCC1	1.17	1.1	-0.292	i	6.45*	-2.2
CCOC(=O)N1CCN(C(=O)CSCc2nc(-c3ccccc3C)oc2C)CC1	1.06	1	-0.366	.	-1.9	0.29
Cc1oc2c(CN3CCCC3)c(O)ccc2c(=O)c1-c1ccccc1	2.97*	1.06	-0.00374	.	3.2*	0.82
Cn1c(C(=O)NCCCN2CCCC2=O)cc2c(=O)n(C)c3ccccc3c21	1.5	1.04	0.535	i	0.71	-0.05
Cc1csc(NC(=O)CSc2nnc(-c3ccco3)n2C)n1	1.09	0.99	0.293	i	0.00568	-0.74
COc1ccc(C(=O)Nc2ccc3oc(-c4cccc(F)c4)nc3c2)cc1OC	2.13*	1.08	-0.0878	.	0.0573	-0.53
Cc1ccc2cccc(SCC(=O)NCc3ccco3)c2n1	3.85*	1.05	-0.0432	.	0.03	0.65
COc1cccc2cc(-c3nc4ccccc4[nH]3)c(=Nc3cccc(C)c3)oc12	.	.	.	i	.	.
Cc1ccc2c(c1)c1ncnc(N3CCOCC3)c1n2C	3.76*	1.04	0.0738	i	-0.994	0.82
Cc1cc(OCC(=O)N(C)C)c2c(-c3ccccc3)cc(=O)oc2c1	1.41	1.11	-0.178	i	2.49	-0.8
O=C(c1nc2n(n1)C(c1ccc(Cl)cc1)C=C(c1ccccc1)N2)N1CCOCC1 (stereo not given)	1.35	1.02	0.0328	i	46.4*	0.6
Cc1ccc(Cn2ncc3c(N4CCOCC4)ncnc32)cc1	1.07	0.98	-0.122	i	0.633	0.61
O=c1oc2ccccc2c2nccnc12	1.02	0.99	0.771	i	0.158	-0.98
Cc1nc2c(ccc3nc(NC(=O)c4ccc5c(c4)OCCO5)sc32)s1	2.38*	1.01	-0.0832	.	2.35	-0.5
COc1cccc(/C=N/n2c(C)nc3ccccc3c2=O)c1O	0.99	1.05	-0.497	i	1.61	1.56
CC(C)CC(C(=O)Nc1ccccc1C(F)(F)F)N1C(=O)c2ccccc2C1=O (stereo not given)	.	.	.	i	.	.
CCOC(=O)CSc1nnc(CNC(=O)c2cc(OCC)c(OCC)c(OCC)c2)n1C	1.1	1	-0.707	i	0.587	-1.09
CC(=O)N/C(N)=N\c1nc2cc(C)ccc2o1	.	.	.	i	.	.
COc1ccc(C2CC(c3cccs3)n3nc(N)nc3N2)cc1 (stereo not given)	2.05*	0.98	0.221	i	-1.02	0.39
c1csc(-c2csc3ncnc(NCCCN4CCOCC4)c23)c1	1.1	0.99	0.0112	i	2.03*	0.77
CCCc1nc2oc3c(NCCN4CCOCC4)ncnc3c2c2c1CCCC2	1.19	1	1.35	i	0.261	1.81
Cc1onc(-c2ccccc2Cl)c1C(=O)Nc1c2c(nn1-c1ccc([N+](=O)[O-])cc1)CSC2	.	.	.	i	.	.
SMILES	Autofluor 339	Abs 340nm	M1 antag	BAP1 inh	M1 agonist	WNV protease inh
c1ccc(-c2nc3nc4ccccc4nc3n2Cc2ccco2)cc1	1.5	1.13	-0.138	i	1.13	-1.32
COCCn1nnnc1CN(Cc1cccnc1)Cc1cc2cc(OC)ccc2[nH]c1=O	2.21*	0.99	-0.0207	.	-0.355	-0.49
C1=C(c2ccccc2)Nc2ncnn2C1c1ccccc1 (stereo not given)	.	.	.	i	.	.
COc1cc2c(cc1OC)C(c1cc3cc(OC)c(OC)cc3[nH]c1=O)N(C(=O)C1CC1)CC2 (stereo not given)	2.59*	1.15	0.814	.	-1.17	-0.00489
CC(=O)Nc1cccc(-c2nc3ccc(NC(C)=O)cc3[nH]2)c1	4.88*	1.04	0.0486	.	1.11	-0.31
CCOC(=O)c1[nH]c2ccc(OC)cc2c1NS(=O)(=O)c1ccc(OC)cc1OC	1.66	1.07	.	i	.	-0.03
N#Cc1nc(-c2ccco2)oc1N1CCCC1	3.85*	1.07	0.394	.	-1.04	-0.86
Oc1ccc(N=CC=Cc2cccc(Br)c2)cc1-c1nc2ccccc2o1	.	.	.	i	.	.
CCOc1cc(NC2CS(=O)(=O)CC2O)c(OCC)cc1NC(=O)c1ccccc1 (stereo not given)	1.11	1.06	2.62*	i	-0.403	-0.63
CC(C)Cn1c(-c2cccs2)nc2nc3ccccc3nc21	3.91*	1.07	0.11	.	-0.666	1.14
COc1ccc(CNC(=O)C(C)N(Cc2ccco2)C(=O)c2snc(C(N)=O)c2N)cc1 (stereo not given)	2.24*	1.01	0.772	.	0.433	-0.47
Clc1cc(-n2nc(-c3ccccc3)cc2-c2ccccc2)ncn1	.	.	.	i	.	.
Cc1ccc(S(=O)(=O)Cc2cn3cccnc3n2)cc1	3.74*	1.05	1.57	.	1.95	-0.00811
CCCc1cc(-c2[nH]ncc2-c2ccc(C(=O)OCC)o2)c(O)cc1O	2.18*	1.01	0.503	i	0.658	-0.73
COc1ccc(Cn2c3nc4ccccc4nc3c3c(=O)n(Cc4ccco4)cnc32)cc1	1.81	1.09	0.0518	i	0.769	-0.8
CCOC(=O)N1CCC(NC(=O)c2cnn3c(C(F)(F)F)cc(-c4cccc(OC)c4)nc23)CC1	3.81*	1.07	-0.0196	i	1.93	1.09
COC(=O)c1cc2nc(-c3ccc(OC)cc3)cc(C(F)(F)F)n2n1	2.19*	1.04	0.907	i	-1.41	-0.27
N=c1c(C(=O)NC2CCCC2)cc2c(=O)n3ccccc3nc2n1CCN1CCOCC1	1.92	1.08	-2.02	.	-0.00289	1.87
CN(C)c1ccnc(NCc2ccccc2)c1C#N	1.09	1.03	-0.0476	i	0.381	-0.79
Cc1ccc(S(=O)(=O)Nc2ccc(Br)cc2C(=O)c2ccc(Cl)cc2)cc1	.	.	.	i	.	.
CSc1ccc(CN2CCN(Cc3cccc([N+](=O)[O-])c3)CC2)cc1	.	.	.	i	.	.
O=C1c2ccccc2-c2cc(Cl)nc3ccc(Nc4ccccc4)c1c23	.	.	.	i	.	.
COc1ccc2cc(CN(Cc3cccnc3)Cc3nnnn3Cc3ccccc3)c(=O)[nH]c2c1	1.25	1.12	0.207	i	-0.00734	-1.3
c1csc(C2C3=C(Nc4ncnn42)c2ccccc2OC3)c1 (stereo not given)	2.34*	1.05	0.147	i	0.421	0.2
Cc1ccc(C2C=C(c3ccc4c(c3)OCO4)Nc3ncnn32)cc1 (stereo not given)	2.96*	1.11	-1.22	i	-1.38	-0.95
Cc1nc2c(=O)[nH]ccc2[nH]1	.	.	.	i	.	.
O=c1[nH]c2ccccc2cc1-c1noc(-c2cccnc2)n1	4.18*	1.08	-0.623	.	0.32	-0.64
O=C1c2ccccc2C(=O)N1CCc1c[nH]c2ccc(OC(=O)C34CC5CC(CC(C5)C3)C4)cc12	.	.	.	i	.	.
Cc1cc(C)n2nc(NCc3ccccc3)nc2n1	3.61*	1.08	0.222	i	0.0506	-0.57
CCn1c(-c2ccc(N(C)C)cc2)nc2ccccc21	3.87*	1.1	-0.964	i	-0.572	0.77

Compound activity: PubChem BioAssay, several laboratories
